# Bioassay records from PubChem BioAssay.
# CF NFkB block – inhibitors of cystic fibrosis induced NF-kB. KKLEB NF-kB-GFP reporter, PAF-induced, GFP fluorescence overnight. 360,000 tested, 0.86% active. inhibition, % at 5 µM;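 active means at least 50% inhibition at 5 µM, scaled per plate between neutral and stimulator controls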;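 further: PAF is a Pseudomonas aeruginosa culture filtrate used as stimulus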
# TROY NFkB inh – blocks TROY-dependent signaling in reporter cells; 360,000 tested, 0.98% active; inhibition, % at 10 µM; Q293 LMP1-TROYcd NF-kB luciferase reporter, 4 h;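 active means compounds whose plate-normalised and pattern-corrected inhibition of the luciferase reporter signal at the single screening dose is 50% or more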
# HIF-2a inh – inhibitors of HIF-2a. 360,000 tested, 0.72% active. 786-0 RCC cells HIF-2a reporter, luciferase luminescence, overnight. inhibition, % at 18.8 µM;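 active means inhibition of the luminescence signal of 40% or more relative to plate controls, in a single-dose primary screen at 18.75 µM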
# TWEAK-Fn14 inh – blocks TWEAK-Fn14 interaction in a reporter cell assay | TWEAK-stimulated Fn14 reporter cells, luciferase luminescence, 8 h | inhibition, % at 10 µM | 360,000 tested, 2% active | AID 1159606; in the data active means inhibition above about 50%
# KKLEB cytotox – CF airway cell cytotoxicity counter-screen | 360,000 tested, 0.36% active | activity change (cytotoxicity), % at 5 µM | KKLEB CF airway cells viability, ATPlite luminescence, overnight; stronger effect = lower value; cells stimulated with P. aeruginosa culture filtrate | AID 602141;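 active means corrected activity change at or below -50% at 5 µM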
# Peg3 promoter – inhibitors of Peg3 promoter; HeLa PEG-Prom luciferase reporter, luminescence, overnight; inhibition, % at 20 µM; 360,000 tested, 1.7% active; AID 588405;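 active means inhibition of at least 50% at 20 µM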
# Hits are given with their value; 0 = inactive; - = no result shown. An excerpt weighted towards active compounds, which were near 4% of everything screened.
SMILES,CF NFkB block,TROY NFkB inh,HIF-2a inh,TWEAK-Fn14 inh,KKLEB cytotox,Peg3 promoter
O=S(=O)(c1ccccc1)c1nnn2c1nc(NC1CCN(Cc3ccccc3)CC1)c1ccccc12,0,0,0,0,0,0
COc1cc(C)ccc1OCC(=O)NCC1CCCO1 (configuration not stated),0,0,0,0,0,0
Cc1cc(C)c(C(O)c2ncc(-c3ccccc3C)[nH]2)c(C)c1 (configuration not stated),0,0,0,0,0,0
CCn1c(CCNC(=O)c2ccc(OC)cc2)nnc1SCc1ccc(Cl)cc1Cl,0,63,0,0,0,0
COc1cccc(C(=O)NCC(=O)OCC(=O)Nc2ncc(Cl)cc2Cl)c1,0,0,0,87.9,0,0
CCc1ccc(S(=O)(=O)Nc2cc(SCC(=O)O)c(O)c3ccccc23)cc1,64,60,0,83,0,0
COc1cc(S(=O)(=O)N2CC(=O)Nc3ccccc32)ccc1NC(C)=O,0,0,0,0,0,0
CCN(CC)S(=O)(=O)c1ccc(-c2nnc(SCC(=O)N3CCc4ccccc43)o2)cc1,0,0,0,0,0,52
CN1C=CC2=C(C#N)C(N)C(C#N)(C#N)C(c3ccccc3)C2C1 (configuration not stated),0,0,0,0,0,0
CC1(Cc2ccc3c(c2)OCO3)C(=O)Nc2ccc(-c3cccc(C(F)(F)F)c3)cc21 (configuration not stated),0,0,0,102.7,0,0
CCC(=O)NC(c1cccc([N+](=O)[O-])c1)c1c(OC(C)=O)ccc2ccccc12 (configuration not stated),0,0,0,0,0,0
COc1ccc2nc(C)cc(N/N=C/c3cccc(OC)c3O)c2c1,0,0,0,0,0,111
O=C(N[C@@H]1C/C=C\C[C@H](CC(=O)N(CCO)Cc2ccccc2)C(=O)N[C@@H](Cc2ccccc2)COC1=O)OCC1c2ccccc2-c2ccccc21,0,0,0,0,0,68
COc1cccc(CNC(=O)c2cc3ccccn3n2)c1,0,0,0,0,0,0
COc1cccc2sc(N(CCCN(C)C)C(=O)c3ccc(S(=O)(=O)N4CCc5ccccc5C4)cc3)nc12,0,0,0,0,0,85.3
C/C(=N\NC(=O)C1(C)CC1(Br)Br)c1cccc(NC(=O)c2ccc(C)o2)c1 (configuration not stated),0,0,0,55.7,0,62.0
Cc1[nH]c2ccccc2c1C(=O)CSc1nc2cc(S(=O)(=O)N3CCCCC3)ccc2o1,0,0,0,55,0,0
Cc1ccc(-n2nc3cc(C)c(NC(=S)NC(=O)/C=C/c4ccco4)cc3n2)cc1,0,69,0,0,0,0
Cc1ccc(Sc2c(O)c3ccccc3n(C)c2=O)cc1,0,0,0,0,0,0
CN1CCN(c2ncnc3c2c(-c2ccccc2)cn3-c2ccc(F)cc2)CC1,0,0,0,0,0,0
CCOC(=O)N1CCN(c2cc(N3CCOCC3)c(F)cc2[N+](=O)[O-])CC1,0,0,0,51,0,0
Cc1ccc(C(=O)COC(=O)c2cccc(NC(=O)c3ccc([N+](=O)[O-])cc3[N+](=O)[O-])c2)cc1,0,59,0,0,0,0
COc1cc2c(CCNC(C)=O)c[nH]c2cc1O,0,0,0,0,0,0
COC(=O)c1cc([N+](=O)[O-])c(-n2cncn2)c([N+](=O)[O-])c1,0,0,0,0,0,94.4
CNC(=S)Nc1ccc([N+](=O)[O-])c(C)c1,0,0,0,68,0,0
SMILES,CF NFkB block,TROY NFkB inh,HIF-2a inh,TWEAK-Fn14 inh,KKLEB cytotox,Peg3 promoter
O=C(c1ccc(Cn2cc(Br)cn2)o1)N1N=C(C(F)F)CC1(O)C(F)F (configuration not stated),0,0,0,0,0,0
C[C@H](CO)N1C[C@H](C)[C@@H](CN(C)Cc2ccc(-c3ccccc3)cc2)Oc2c(NC(=O)Nc3ccc4c(c3)OCO4)cccc2C1=O,0,0,0,0,0,94
C=CCC1(CC=C)CC(Cc2cnccn2)N(C(=O)OC(C)(C)C)C1 (configuration not stated),0,0,0,0,0,0
Oc1c(C(Nc2nccs2)c2ccc(C(F)(F)F)cc2)ccc2cccnc12 (configuration not stated),0,0,87,0,0,68
CC(=O)c1cccc(NC(=O)CCCN(C)S(=O)(=O)c2ccc(F)cc2)c1,0,0,0,0,0,0
CCC(C(=O)Nc1ccccc1C(=O)N1CCCC1)N1C(=O)c2ccccc2C1=O (configuration not stated),0,0,0,0,0,0
CCC(Sc1nc(C)cc(C)n1)C(=O)Nc1ccc(Cl)cn1 (configuration not stated),0,-,0,59,0,0
COc1cc(OC)cc(-c2sc3ccc(OC)cc3c2C#CC2(N)CCCCC2)c1,0,0,0,0,0,94.9
COc1ccc(/C=C2/SC(=S)N(c3ccc(S(=O)(=O)Nc4nccs4)cc3)C2=O)cc1,0,54.3,0,0,0,0
O=C(O)CSc1nnc(COc2cccc3ccccc23)n1Cc1ccccc1,0,0,0,0,0,0
CCc1ccc2nc(N(CCCN(C)C)C(=O)c3ccc(C(=O)c4ccccc4)cc3)sc2c1,0,0,0,0,0,101.8
COc1cccc(C(=O)Nc2ccccc2-c2ccccc2)c1,0,0,0,0,0,0
c1ccc(CNc2ccc(N3CCOCC3)cc2)cc1,0,65.0,0,0,0,0
Cc1ccccc1-c1nnc(SCC(=O)Nc2ccc3c(c2)OCCO3)n1N,0,0,0,0,0,0
O=C(CSC1CC(=O)N(CC(c2ccccc2)c2ccccc2)C1=O)Nc1ccc(Cl)cc1 (configuration not stated),0,51,0,0,0,0
COc1cc(C2Nc3ccccc3C(=O)N2c2ccccc2OC)ccc1O (configuration not stated),0,0,0,0,0,0
COc1ccc(C(=O)Nn2c(SCC(=O)c3ccc(Cl)cc3)nc3ccccc3c2=O)cc1,0,79,0,91,0,0
Cn1cnc([N+](=O)[O-])c1NC(C)(C)C,0,0,0,0,0,0
CC(=O)Nc1ccc(N(CC(O)Cn2c3ccccc3c3ccccc32)S(=O)(=O)c2ccc(C)cc2)cc1 (configuration not stated),0,0,0,0,0,61
COc1ccccc1-n1cc2c([N+](=O)[O-])cc([N+](=O)[O-])cc2n1,0,0,0,51,0,0
Cc1nc2ccc(NC(=O)c3cccc(S(=O)(=O)N(C)c4ccccc4)c3)cc2s1,0,60,0,72,0,0
N/C(=N\N=C/c1ccc(F)cc1)N/N=C\c1ccc(F)cc1,0,0,0,0,0,0
COc1ccc(NC(=O)CSc2nnc(Cn3cnc([N+](=O)[O-])n3)n2C)cc1,0,0,0,0,0,0
Cn1c(=O)c([N+](=O)[O-])c(-n2ccnc2)c2ccccc21,0,0,0,0,0,55
CCCCC[C@H](O)/C=C/C1C(=O)C=C[C@H]1C/C=C\CCCC(=O)OC (some centres not stated),0,0,0,59,0,95
C/C(=N\NC(=O)c1cc(C2CC2)nc2ccccc12)c1ccc(C)s1,0,0,0,0,0,0
